A number with no mark means an inactive call. Inconclusive results are not listed. The source made the active and inactive calls. Calls follow the shape of the dose curve; as a rule, active = well fitted curve in the direction sought with a large enough effect; inconclusive = small, poorly fitted or top-dose-only effect, or another doubt; inactive = no such curve, though single readings can be large; an effect the other way counts as inactive or inconclusive.
Tests used:
[1] = qHTS assay for measurement of the activity of small molecule inhibitors on Zika virus induced Caspase-3 activity in human iPSC derived neural progenitor cells (hNPCs) (AID 1224857); also: nearly all actives have a fitted effect of over 65% in size
In short: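 Quantitative HTS format: human iPSC neural progenitors, 1 h compound pretreatment, ZIKV 2 FFU/cell for 6 h at 37 C. Percent inhibition derived from luminescent caspase-3/7 signal between uninfected and infected controls.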

[2] = qHTS assay for measurement of the activity of small molecule inhibitors on Zika virus induced Caspase-3 activity in human astrocytoma cells (AID 1224859)
In short: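 Readout is luminescence from Caspase-Glo 3/7 added after a 6 h ZIKV infection (2 FFU/cell) of compound-pretreated (1 h) SNB-19 cells; data expressed as % inhibition versus uninfected and infected wells.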

[3] = qHTS Screen of the MIPE 4.0 Collection Against Ewings Sarcoma (TC71) (AID 1259253); also: potency is read from the fitted curve at half-maximal effect; nearly all actives have a fitted effect of over 40% in size
In short: (§1)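 Measured: ATP luminescence (CellTiter-Glo) 10 min after reagent addition, following 48 h drug treatment. Relative luciferase units converted to percent activity, with no-cell wells as full and DMSO wells as zero inhibition.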

[4] = qHTS Screen of the MIPE 4.0 Collection Against Ewings Sarcoma (EW8) (AID 1259255); also: nearly all actives have a fitted effect of over 35% in size; also: potency is read from the fitted curve at half-maximal effect
In short: as §1

[5] = Identifying Small Molecule Inhibitors of Pancreatic Cancer Stem Cells (SN12C, Adherent) (AID 1259358);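 also: potency is read from the fitted curve at half-maximal effect; cell survival measured after 48 h of compound exposure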
In short: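 After a 4 h attachment period, compounds were pinned into wells and cultures held 48 h under standard incubator conditions. Viability was then measured as CellTiter-Glo luminescence following 10 min at room temperature.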

[6] = qHTS Screen of the MIPE 4.0 Collection Against Ewings Sarcoma (RDES) (AID 1259252); also: nearly all actives have a fitted effect of over 35% in size; also: potency is read from the fitted curve at half-maximal effect
In short: as §1

[7] = qHTS Screen of the MIPE 4.0 Collection Against Ewings Sarcoma (TC32) (AID 1259256); also: potency is read from the fitted curve at half-maximal effect; nearly all actives have a fitted effect of over 45% in size
In short: as §1

[8] = qHTS assay to identify small molecule inhibitors of chordoma cells - UCH-2 (AID 1259356); also: series mostly up to about 46 µM
[9] = Identifying Small Molecule Inhibitors of Pancreatic Cancer Stem Cells (A2780, Spheroid) (AID 1259357); settings: Potency: A2780 spheroid viability;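 also: spheroids pre-formed over 14 days in stem cell medium on hydrogel; compound exposure lasted 48 h before the ATP luminescence read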
In short: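 Spheroids grown 14 days in stem cell media on nonadherent hydrogel before screening; cells attached 4 h, then compound exposure 48 h at 37C, 5% CO2. CellTiter-Glo luminescence normalized to DMSO (no inhibition) and no-cell wells (full inhibition).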

Compound | Potency [1] | Potency [2] | Potency [3] | Potency [4] | Potency [5] | Potency [6] | Potency [7] | outcome [8] | Potency [9]
Cn1cc(-c2[nH]c3cc(NC(=O)[C@H](N)C4CCCCC4)cc4c3c2C=NNC4=O)cn1 | inactive | inactive | 0.59 µM (active) | 0.372 µM (active) | 14.8 µM (active) |  |  |  | 
CNC(=O)c1ccccc1Nc1nc(Nc2ccc(N3CCOCC3)cc2OC)ncc1Cl | inactive |  | 1.32 µM (active) | 1.48 µM (active) |  | 11.8 µM (active) | 0.662 µM (active) |  | 
COc1cc(OC2CCN(C)CC2)ccc1Nc1ncc2c(n1)n(C1CCCC1)c(=O)n2C | inactive | inactive | 4.69 µM (active) | 7.43 µM (active) | 16.6 µM (active) |  | 4.69 µM (active) |  | 
Cc1cc(Nc2ncnc3ccc(-c4ccc(CNCCS(C)(=O)=O)o4)cc23)ccc1Oc1ccn2ncnc2c1 | inactive | inactive | 14.8 µM (active) | 16.6 µM (active) |  |  | 16.6 µM (active) |  | 
Nc1ncnc2c1c(-c1cnc3[nH]ccc3c1)nn2C1CCCC1 | inactive | inactive | 0.662 µM (active) | 2.09 µM (active) |  |  | 1.05 µM (active) |  | 
CC1(C)CC(=O)c2c(C(F)(F)F)nn(-c3ccc(C(N)=O)c(NC4CCC(OC(=O)CN)CC4)c3)c2C1 (stereo unspecified) | inactive | inactive | 0.166 µM (active) | 0.209 µM (active) |  |  | 0.132 µM (active) |  | 
O=C(CCCCCCC(=O)Nc1ccc([C@H]2O[C@@H](CSc3nc(-c4ccccc4)c(-c4ccccc4)o3)C[C@@H](c3ccc(CO)cc3)O2)cc1)NO | inactive |  | 13.2 µM (active) | 4.69 µM (active) |  | 7.43 µM (active) | 13.2 µM (active) |  | 
COC(=O)Nc1ccc(-c2nc(N3CCOCC3)c3cnn(C4CCN(Cc5cccnc5)CC4)c3n2)cc1 | inactive |  | 0.059 µM (active) | 0.0833 µM (active) |  | 0.166 µM (active) | 0.0469 µM (active) |  | 
CCOC(=O)C1=C(C)NC2=C(C(=O)CC(C)(C)C2)C1c1ccc(-c2ccccc2)cc1 (stereo unspecified) | inactive |  | 26.4 µM (active) | 29.6 µM (active) |  | 26.4 µM (active) | 23.5 µM (active) |  | 
O=C(O)c1ccc2cc(-c3ccc(O)c(C45CC6CC(CC(C6)C4)C5)c3)ccc2c1 | inactive | inactive | 0.59 µM (active) | 1.66 µM (active) | 2.64 µM (active) |  | 0.372 µM (active) |  | 
COc1ccc(C(=O)CC2(O)C(=O)Nc3c(Cl)ccc(Cl)c32)cc1 (stereo unspecified) | inactive |  | 3.32 µM (active) | 1.48 µM (active) |  | 2.35 µM (active) |  |  | 
COc1ccc(C=Cc2cc(OC)c(OC)c(OC)c2)cc1O | inactive | inactive |  | inactive | 0.0026 µM (active) | inactive |  |  | 
COCCOc1ccc2c(c1)ncn2-c1ccc2cccc(N3CCC(N)CC3)c2n1 | inactive | inactive | 14.8 µM (active) | 18.7 µM (active) |  |  |  |  | 
CC1(C)O[C@@H]2C[C@@H]3[C@H]4C[C@@H](F)C5=CC(=O)C=C[C@]5(C)[C@@]4(F)[C@@H](O)C[C@]3(C)[C@]2(C(=O)CO)O1 | inactive | inactive |  | inactive |  | inactive |  | inactive | 
CNC(=O)c1cc(Oc2ccc(NC(=O)Nc3cc(C(C)(C)C)nn3-c3ccc4ncccc4c3)c(F)c2)ccn1 | inactive |  | 16.6 µM (active) | 18.7 µM (active) |  | 20.9 µM (active) |  |  | 
Cc1ccc(-c2ncn(-c3ccc(Nc4nccc(-c5cccc(N6CCOCC6)c5)n4)cc3)n2)cn1 | inactive | inactive | 0.118 µM (active) | 0.0935 µM (active) | 0.059 µM (active) |  | 0.0526 µM (active) |  | 
COc1cc2c(cc1-c1c(C)noc1C)ncc1[nH]c(=O)n([C@H](C)c3ccccn3)c12 | inactive | inactive | 4.69 µM (active) | 18.7 µM (active) |  |  | 4.69 µM (active) |  | 
O=C(Nc1ncc(-c2cc(C(F)F)nn2-c2c(Cl)cccc2Cl)s1)C1CC1 | inactive |  | 0.743 µM (active) | 0.469 µM (active) |  | 0.418 µM (active) | 0.469 µM (active) |  | 
Cc1cnc(Nc2ccc(F)cc2Cl)nc1-c1c[nH]c(C(=O)N[C@H](CO)c2cccc(Cl)c2)c1 | inactive | inactive |  | 20.9 µM (active) | 13.2 µM (active) |  | 23.5 µM (active) |  | 
COc1cc(C)c(Sc2cnc(NC(=O)c3ccc(CNC(C)C(C)C)cc3)s2)cc1C(=O)N1CCN(C(C)=O)CC1 (stereo unspecified) | inactive | inactive | 18.7 µM (active) | 3.72 µM (active) |  |  | 5.9 µM (active) |  | 
CN(C)CCCN=c1c2ccccc2n(C)c2[nH]c(=O)n(C)c(=O)c12 | inactive | inactive | 10.5 µM (active) | 1.18 µM (active) | 20.9 µM (active) |  | 2.96 µM (active) |  | inactive
O=C(c1ccc(Nc2nccc(-c3cc4ccccc4s3)n2)cc1)N1CCC(N2CCCC2)CC1 | inactive | inactive |  | 20.9 µM (active) | 26.4 µM (active) |  | 20.9 µM (active) |  | 
Nc1ccccc1NC(=O)c1ccc(CNc2nccc(-c3cccnc3)n2)cc1 | inactive | inactive | 1.05 µM (active) | 1.05 µM (active) |  |  |  |  | 

From PubChem BioAssay (NCATS)
